Screening data from PubChem BioAssay.
CF NFkB block: blocks PAF-induced NF-kB reporter in cystic fibrosis cells. AID 588850. 360,000 tested, 0.86% active. inhibition, % at 5 µM. KKLEB NF-kB-GFP reporter, GFP fluorescence overnight;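 active means at least 50% inhibition at 5 µM, scaled per plate between neutral and stimulator controls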;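 further: PAF is a Pseudomonas aeruginosa culture filtrate used as stimulus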
TWEAK Fn14 block: inhibitors of TWEAK-Fn14 interaction signaling; TWEAK-stimulated Fn14 reporter cells, luciferase luminescence, 8 h; inhibition, % at 10 µM; 360,000 tested, 2% active; in the data active means inhibition above about 50%
TROY NFkB inh: blocks TROY-dependent signaling in reporter cells; AID 1347056; Q293 LMP1-TROYcd NF-kB luciferase reporter, 4 h; inhibition, % at 10 µM; 360,000 tested, 0.98% active;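 active means compounds whose plate-normalised and pattern-corrected inhibition of the luciferase reporter signal at the single screening dose is 50% or more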
KKLEB cytotox: reduces viability of KKLEB cystic fibrosis airway cells | 360,000 tested, 0.36% active | AID 602141 | KKLEB CF airway cells viability, ATPlite luminescence, overnight; stronger effect = lower value; cells stimulated with P. aeruginosa culture filtrate | activity change (cytotoxicity), % at 5 µM;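 active means corrected activity change at or below -50% at 5 µM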
HIF-2a block: blocks HIF-2a reporter activity | 786-0 RCC cells HIF-2a reporter, luciferase luminescence, overnight | inhibition, % at 18.8 µM | 360,000 tested, 0.72% active;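 active means inhibition of the luminescence signal of 40% or more relative to plate controls, in a single-dose primary screen at 18.75 µM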
Peg3 promoter: reduces Peg3 promoter-driven luciferase expression in HeLa. 360,000 tested, 1.7% active. inhibition, % at 20 µM. HeLa PEG-Prom luciferase reporter, luminescence, overnight. AID 588405;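 active means inhibition of at least 50% at 20 µM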
Each line names hits and unclear results; the compound was inactive in the other large screens. Most compounds without a hit are left out; they make up all but 4% or so of the library.

CCc1nc2ccc(C(=O)N(CC)CCN(C)C)cn2c1N(C)Cc1cccs1	none
CCc1nc2c(OCc3ccc(F)c(F)c3)cccn2c1N(C)C(=O)c1ccc(OC)cc1	none
S=C(NNc1ccnc2cc(Cl)ccc12)Nc1ccc(Cl)cc1Cl	Peg3 promoter 52
COC(=O)C1(C)CCCC2(C)c3cc(OC)ccc3C(=O)C(Br)C12 (configuration not stated)	none
COc1cc(OC)cc(-c2c(-c3cccs3)c3cc(-c4ccc(OC)c(OC)c4)ccc3n2C)c1	none
CCN(Cc1ccc2c(c1)OCO2)C(=O)CSc1nc(C)nc2sc(C)c(C)c12	TROY NFkB inh 57
O=c1[nH]c(=S)[nH]c2c1C(c1ccc(F)cc1)OC(CCc1ccccc1)C2 (configuration not stated)	none (no result: CF NFkB block, KKLEB cytotox, Peg3 promoter)
CC(Nc1ccc(Br)cc1)C(=O)NC(=O)NC1CCCCC1 (configuration not stated)	none
CC(C)C1C(=O)N(Cc2cn(CCC3OCCCO3)nn2)CCS(=O)(=O)N1Cc1ccc(-c2ccc(Cl)c(Cl)c2)cc1 (configuration not stated)	Peg3 promoter 88.2
CC[C@@H]1CC2=C(C(=O)OC(C)(C)O2)[C@H](c2ccc(F)cc2)O1	none
CCNC(=O)C1(C)CCCN1C(=O)c1c(F)cccc1F (configuration not stated)	none
CCOC(=O)c1ccc(N2C(=O)CC(Sc3nnc(C)s3)C2=O)cc1 (configuration not stated)	TWEAK Fn14 block 69 (no result: TROY NFkB inh)
CC(C)CC1Nc2ccc(C(=O)NCCCN3CCCCC3C)cc2NC1=O (configuration not stated)	none
Cc1ccc(S(=O)(=O)N(C)C)cc1NC(=O)c1cc(-c2ccncc2)nc2ccccc12	Peg3 promoter 52
CN(C)c1ccc(C=C2C=C(c3ccccc3)OC2=O)cc1	none
Cc1cccc(C#CC2=CC(=O)CC(C)(C)C2)c1	none
Cc1ccc(-c2nc(=S)c3c(n2Cc2cccnc2)CC(C)(C)OC3)cc1	TWEAK Fn14 block 74.0
O=C(COC(=O)c1cccs1)c1ccc2c(c1)OCCO2	TWEAK Fn14 block 61, TROY NFkB inh 75
CCOC(=O)/C=c1\s/c(=C\c2ccccc2C)c(=O)n1CC(=O)NCc1ccc2c(c1)OCO2	KKLEB cytotox -58.4
COc1ccc(-c2nc(N/N=C(\C)c3ccc(O)cc3)c3ccccc3n2)cc1	CF NFkB block 56
Oc1cccc(CN2CCOCC2)c1O	none
COC(=O)c1cc(NC(=O)CN(c2ccccc2OC)S(=O)(=O)c2ccccc2)ccc1Cl	TWEAK Fn14 block 53
Cc1ccc(Cn2c(CCC(=O)O)nc3ncccc3c2=O)cc1	none
COc1ccc(C(=O)C(CN2CCOCC2)c2ccccc2)cc1 (configuration not stated)	CF NFkB block 54.3, KKLEB cytotox -60.6, Peg3 promoter 98.1
Cc1ccc(C)c(OCCCNCc2ccccc2)c1	none
COC(=O)c1ccccc1NC(=S)NC(=O)c1cccc2ccccc12	TWEAK Fn14 block 60
O=C(COC(=O)CC(c1ccccc1)c1ccccc1)NCc1ccc(Cl)cc1	TWEAK Fn14 block 62.1
CCc1cnc(Nc2nc(C(N)Cc3ccc(Cl)cc3)cs2)nc1 (configuration not stated)	none
c1ccc2cc(N3CCCCC3)ccc2c1	none
c1ccc(-c2nc(-c3cccs3)[nH]c2-c2ccccc2)cc1	TWEAK Fn14 block 52.3
Cc1ccsc1C(=O)OCC(=O)N1C(C)CCCC1C (configuration not stated)	none
NC(=O)c1nc2c([nH]c1=O)CCCC2	none
C=CCn1c(C)cc(C(=O)CSc2nc3ccccc3c(=O)[nH]2)c1C	none
CCNC(=O)C1(C)CCN(Cc2ccc(OC(F)(F)F)cc2)C1 (configuration not stated)	none
O=C(O)c1ccc(OCCCCCCOC2CCCCO2)cc1 (configuration not stated)	none
O=C(Nc1cccnc1Cl)c1ccc2c(Cl)c3c(nc2c1)CCC3	TWEAK Fn14 block 54
C=CCC[C@H](Cc1ccc(F)cc1)C(=O)OC[C@H](Cc1c[nH]c2ccccc12)NC(=O)[C@H](CC=C)CC(=O)N(CCO)Cc1ccccc1	TWEAK Fn14 block 57
COc1ccc(-c2noc(CCCCC(=O)N3CCN(c4cc(C)ccc4C)CC3)n2)cc1	TWEAK Fn14 block 64.1
CCN1CCN(Cc2ccc(NC(=O)c3ccc(C)c(NC(=O)c4cccc(-c5cn[nH]c(=O)c5)c4)c3)cc2C(F)(F)F)CC1	CF NFkB block 71.5
Cc1c(CCC(=O)N2CCC(C(=O)O)CC2)c(=O)oc2cc3oc4c(c3cc12)CCCC4	HIF-2a block 58.1
N#CCN=C(c1ccccc1)c1ccccc1	none
CCCn1c(C)cc(C(=O)CSc2nc3ccccc3c(=O)n2Cc2ccco2)c1C	TWEAK Fn14 block 59.2
CC(C#N)Sc1nnc(-c2ccccc2F)n1C1CC1 (configuration not stated)	none
COc1ccc(C(C(=O)Nc2c(C)cccc2C)N2CCN(C)CC2)cc1 (configuration not stated)	none (no result: CF NFkB block, TWEAK Fn14 block, TROY NFkB inh, KKLEB cytotox, Peg3 promoter)
CCN(CC)C(=O)C1CCCN(c2ncnc3c2cnn3-c2cccc(C)c2)C1 (configuration not stated)	TWEAK Fn14 block 50.3
CCOC(=O)C1CCCN(c2ncnc3c2cnn3-c2cccc(C)c2)C1 (configuration not stated)	none
CC(=O)OCC(=O)C1(O)CCC2C3CCC4=CC(=O)CCC4(C)C3(F)C(O)CC21C (configuration not stated)	CF NFkB block 74.8
CCSCc1nnc(SCC(=O)c2ccc(OC)cc2)n1C	TWEAK Fn14 block 84 (no result: TROY NFkB inh)
O=C(Nc1ccc2snnc2c1)N1CCOCC1	none
CCN(CC)C(=O)C1=C(C)N(CCC2=CCCCC2)C(=O)C(CC(=O)NCc2ccco2)C1 (configuration not stated)	none
N#C/C(=C\Nc1ccccc1O)c1nc2ccccc2o1	TROY NFkB inh 51.5
Clc1ccc(-c2nc3ccccn3c2CN2CCCCC2)cc1	TWEAK Fn14 block 83.4, TROY NFkB inh 54.6
COc1ccc(C(=O)N/C(=C/c2ccc(Cl)cc2)C(=O)Nc2ccc(C(=O)O)cc2)cc1	TWEAK Fn14 block 100
COc1ccc(C(=O)N2CCCc3ccccc32)cc1OC	none
COc1ccc(-c2csc(=NCCO)n2-c2ccccc2)cc1	none
O=C(NNc1ccccc1[N+](=O)[O-])Nc1ccc(Cl)c(Cl)c1	TROY NFkB inh 55
CC(C)(C)c1ccc(/C=C/C(=O)c2ccc(NC3=NCCCS3)cc2)cc1	TWEAK Fn14 block 60.7
N#C/C(=N\Nc1ccc(S(=O)(=O)N2CCc3ccccc32)cc1)C(N)=S	CF NFkB block 58, TWEAK Fn14 block 58, TROY NFkB inh 72
CC(NC(=O)C1CCN(CCOc2ccc(Cl)cc2)CC1)c1cccc2ccccc12 (configuration not stated)	Peg3 promoter 69.3
NC(=O)c1ccc2c(c1)OCCO2	none (no result: TROY NFkB inh)
Cc1ccc(SCc2cc(=O)[nH]c(Nc3nc(C)c4ccc(C)cc4n3)n2)cc1	none
C=CCN1C(=O)c2ccc(C(=O)N3CCN(S(=O)(=O)c4cccc([N+](=O)[O-])c4)CC3)cc2C1=O	none
Cc1cc(C)n(-c2nc(NC(C)(C)C)nc(NC(C)(C)C)n2)n1	none
